Results: PubChem BioAssay (NCI)
About 79,000 compounds went through this panel and 15% of them were active in at least one assay; those are over-represented in the sample as a whole. A number with no mark means an inactive call. The source made the active and inactive calls. Cut-off read from the data, not from the text of the source: active = growth inhibition above about 70%; inactive = the rest.

Experiments:
[1] = NCI Yeast Anticancer Drug Screen. Data for the rad52 strain (AID 147);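 note: 0% = growth of vehicle-treated control cultures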; settings: S. cerevisiae rad52 mutant growth inhibition, active compounds read high
In short: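 Growth of repair-deficient yeast cells was compared between compound-treated and vehicle-treated cultures to give percent inhibition.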

[2] = NCI Yeast Anticancer Drug Screen. Data for the wt1 strain (AID 149);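 note: 0% = growth of vehicle-treated wt1 cultures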; settings: S. cerevisiae wt1 strain (SPY 50644) growth inhibition, active compounds read high
In short: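 wt1 strain grown with compound or vehicle; inhibition taken from the growth difference.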

[3] = NCI Yeast Anticancer Drug Screen. Data for the rad50EPP+ strain (AID 151);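 note: 0% = growth of vehicle-treated control cultures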; settings: S. cerevisiae rad50 mutant strain, active compounds read high
In short: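 Measured: growth inhibition of rad50EPP+ yeast. Reference: vehicle-treated controls. Screen uses strains with defined genetic alterations in DNA damage repair or cell cycle control.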

[4] = NCI Yeast Anticancer Drug Screen. Data for the mgt1 strain (AID 153); settings: S. cerevisiae mgt1 mutant growth inhibition, active compounds read high
In short: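 Compounds were applied to mgt1 mutant yeast, and growth was then compared against vehicle-treated control cultures to give percent inhibition.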

[5] = NCI Yeast Anticancer Drug Screen. Data for the rad50 strain (AID 155);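 note: 0% = growth of vehicle-only cultures of the same strain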; settings: S. cerevisiae rad50 strain growth inhibition, active compounds read high
In short: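 DNA repair mutant yeast, compound exposure, growth read-out; inhibition is taken relative to vehicle.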

[6] = NCI Yeast Anticancer Drug Screen. Data for the mec2-1 strain (AID 157); settings: S. cerevisiae mec2-1 strain, active compounds read high
In short: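 Compounds were applied to mec2-1 yeast cells. Their growth was then compared with that of vehicle-treated cultures to give growth inhibition.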

[7] = NCI Yeast Anticancer Drug Screen. Data for the rad14 strain (AID 159);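 note: 0% = growth of vehicle-treated control cultures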; settings: S. cerevisiae rad14 strain growth inhibition, active compounds read high
In short: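 DNA repair-defective yeast, compound-exposed; % growth inhibition derived by comparison with vehicle-treated controls.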

[8] = NCI Yeast Anticancer Drug Screen. Data for the sgs1 mgt1 strain (AID 161);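 note: 0% = growth of cultures given vehicle only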; settings: S. cerevisiae sgs1 mgt1 strain, active compounds read high
In short: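 This yeast growth screen uses a strain with defined DNA-repair lesions; compound-treated growth is compared with vehicle-treated growth.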

[9] = NCI Yeast Anticancer Drug Screen. Data for the CLN2oe strain (AID 163);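 note: 0% = growth of vehicle-only control cultures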; settings: S. cerevisiae CLN2oe strain, active compounds read high
In short: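 Cells of an engineered yeast line with disturbed cell-cycle regulation are treated with compound. Inhibition of growth is then calculated relative to the vehicle-treated reference.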

[10] = NCI Yeast Anticancer Drug Screen. Data for the bub3 strain (AID 167); settings: S. cerevisiae bub3 mutant strain, active compounds read high
In short: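 In this screen, a yeast mutant lacking normal mitotic checkpoint function is challenged with compound. Relative growth versus vehicle gives the inhibition value.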

[11] = NCI Yeast Anticancer Drug Screen. Data for the wt2 strain (AID 169);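 note: 0% = growth of vehicle-treated yeast cultures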; settings: S. cerevisiae wt2 strain growth inhibition, active compounds read high
In short: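 Growth of compound-treated yeast is measured and expressed as inhibition relative to vehicle-only controls.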

[12] = NCI Yeast Anticancer Drug Screen. Data for the mlh1 strain (AID 171);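 note: 0% = growth of vehicle-treated control cultures of the same strain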; settings: S. cerevisiae mlh1 strain growth inhibition, active compounds read high
In short: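 Test agents were incubated with yeast bearing a defined DNA damage repair or cell cycle control alteration; values are growth inhibition normalised to vehicle-treated cultures.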

[13] = NCI Yeast Anticancer Drug Screen. Data for the sgs1 strain (AID 173);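 note: 0% = growth of vehicle-only control cultures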; settings: S. cerevisiae sgs1 mutant, active compounds read high
In short: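 Strain with an altered DNA repair or cell cycle pathway exposed to compound. Growth then measured. Value = inhibition versus vehicle control.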

[14] = NCI Yeast Anticancer Drug Screen. Data for the mlh1 rad18 strain (AID 175); settings: S. cerevisiae mlh1 rad18 strain growth inhibition, active compounds read high
In short: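 A repair-deficient yeast strain is exposed to test compound, and growth is scored relative to vehicle-treated controls.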

[15] = NCI Yeast Anticancer Drug Screen. Data for the rad18 strain (AID 177); settings: S. cerevisiae rad18 mutant growth inhibition, active compounds read high
In short: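 DNA-repair-defective yeast; compound treatment; growth inhibition scored against vehicle.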

[16] = at 5.0 µM (retest, dose inferred, filed as 0.5)
[17] = at 50.0 µM (retest, dose inferred, filed as 5.0)

CCS(=O)(=O)Nc1ccc(Nc2c3ccccc3nc3ccccc23)c(OC)c1
growth inhibition ([1]; at 1.2 µM): 62%
growth inhibition ([1]; at 3.7 µM): 82% (active)
growth inhibition ([1]; at 11.0 µM): 88% (active)
growth inhibition ([1]; at 33.0 µM): 90% (active)
growth inhibition ([1]; at 100.0 µM): 93% (active)
growth inhibition ([2]; at 1.2 µM): -36%
growth inhibition ([2]; at 3.7 µM): -42%
growth inhibition ([2]; at 11.0 µM): -38%
growth inhibition ([2]; at 33.0 µM): -4%
growth inhibition ([2]; at 100.0 µM): 62%
growth inhibition ([3]; at 1.2 µM): -1%
growth inhibition ([3]; at 3.7 µM): 17%
growth inhibition ([3]; at 11.0 µM): 48%
growth inhibition ([3]; at 33.0 µM): 77% (active)
growth inhibition ([3]; at 100.0 µM): 84% (active)
growth inhibition ([4]; at 1.2 µM): -28%
growth inhibition ([4]; at 3.7 µM): -35%
growth inhibition ([4]; at 11.0 µM): -28%
growth inhibition ([4]; at 33.0 µM): 3%
growth inhibition ([4]; at 100.0 µM): 64%
growth inhibition ([5]; at 1.2 µM): 51%
growth inhibition ([5]; at 3.7 µM): 79% (active)
growth inhibition [5, 16]: 86% (active)
growth inhibition ([5]; at 11.0 µM): 86% (active)
growth inhibition ([5]; at 33.0 µM): 91% (active)
growth inhibition [5, 17]: 99% (active)
growth inhibition ([5]; at 50.0 µM): 24.7%
growth inhibition ([5]; at 100.0 µM): 92% (active)
growth inhibition ([6]; at 1.2 µM): -42%
growth inhibition ([6]; at 3.7 µM): -32%
growth inhibition [6, 16]: 12%
growth inhibition ([6]; at 11.0 µM): 7%
growth inhibition ([6]; at 33.0 µM): 69%
growth inhibition [6, 17]: 96% (active)
growth inhibition ([6]; at 50.0 µM): 11.8%
growth inhibition ([6]; at 100.0 µM): 89% (active)
growth inhibition ([7]; at 1.2 µM): -40%
growth inhibition ([7]; at 3.7 µM): -36%
growth inhibition ([7]; at 11.0 µM): -26%
growth inhibition ([7]; at 33.0 µM): 5%
growth inhibition ([7]; at 100.0 µM): 74% (active)
growth inhibition [8, 16]: 49%
growth inhibition [8, 17]: 98% (active)
growth inhibition ([8]; at 50.0 µM): 80.8% (active)
growth inhibition ([9]; at 1.2 µM): -8%
growth inhibition ([9]; at 3.7 µM): -35%
growth inhibition ([9]; at 11.0 µM): -2%
growth inhibition ([9]; at 33.0 µM): 29%
growth inhibition ([9]; at 100.0 µM): 59%
growth inhibition ([10]; at 1.2 µM): -50%
growth inhibition ([10]; at 3.7 µM): -32%
growth inhibition [10, 16]: 42%
growth inhibition ([10]; at 11.0 µM): -36%
growth inhibition ([10]; at 33.0 µM): 3%
growth inhibition [10, 17]: 65%
growth inhibition ([10]; at 50.0 µM): 50.5%
growth inhibition ([10]; at 100.0 µM): 67%
growth inhibition ([11]; at 1.2 µM): -47%
growth inhibition ([11]; at 3.7 µM): -47%
growth inhibition ([11]; at 11.0 µM): -42%
growth inhibition ([11]; at 33.0 µM): -1%
growth inhibition ([11]; at 100.0 µM): 56%
growth inhibition ([12]; at 1.2 µM): -57%
growth inhibition ([12]; at 3.7 µM): -33%
growth inhibition ([12]; at 11.0 µM): -24%
growth inhibition ([12]; at 33.0 µM): 17%
growth inhibition ([12]; at 100.0 µM): 74% (active)
growth inhibition ([13]; at 1.2 µM): -14%
growth inhibition ([13]; at 3.7 µM): -11%
growth inhibition ([13]; at 11.0 µM): -7%
growth inhibition ([13]; at 33.0 µM): 36%
growth inhibition ([13]; at 100.0 µM): 76% (active)
growth inhibition [14, 16]: 77% (active)
growth inhibition [14, 17]: 97% (active)
growth inhibition ([14]; at 50.0 µM): 36%
growth inhibition ([15]; at 1.2 µM): -21%
growth inhibition ([15]; at 3.7 µM): -12%
growth inhibition ([15]; at 11.0 µM): -18%
growth inhibition ([15]; at 33.0 µM): 23%
growth inhibition ([15]; at 100.0 µM): 74% (active)
